This passage reports activation and Potency results from PubChem BioAssay (NCATS).

Several values for one entry are separate records, joined by “and”; a condition that tells them apart may be missing. Equal entries are not always repeated. Records with an inconclusive call do not appear. A number with no mark means an inactive call. Activity calls are given as the source filed them. Calls come from the whole dose curve; as a rule, active = well fitted activation curve with a large enough effect; inconclusive = small, poorly fitted or top-dose-only effect; inactive = no such curve, though single readings can be large or run the other way.
Potency is the fitted concentration of half-maximal effect.

Chain of Cellular tumor antigen p53 (Homo sapiens) (P04637 whole entry, looked up): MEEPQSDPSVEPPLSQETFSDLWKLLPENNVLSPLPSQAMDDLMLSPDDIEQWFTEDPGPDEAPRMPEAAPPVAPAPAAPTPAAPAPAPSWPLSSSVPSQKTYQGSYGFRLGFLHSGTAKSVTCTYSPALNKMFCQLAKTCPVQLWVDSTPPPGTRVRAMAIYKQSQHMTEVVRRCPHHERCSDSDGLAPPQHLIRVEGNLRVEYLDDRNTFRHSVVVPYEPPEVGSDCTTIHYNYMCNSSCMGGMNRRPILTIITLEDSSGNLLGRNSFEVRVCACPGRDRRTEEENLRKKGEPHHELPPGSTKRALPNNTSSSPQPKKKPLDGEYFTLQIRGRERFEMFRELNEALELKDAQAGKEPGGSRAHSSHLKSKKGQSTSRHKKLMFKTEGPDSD

The test has as its target Cellular tumor antigen p53 (Homo sapiens) (UniProt P04637). In words: Primary qHTS for small molecule compounds that upregulate eGFP-tagged delta133p53alpha (in N-terminal) cells. (AID 2060322).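 For activation: cells pre-induced with doxycycline then dosed without doxycycline; series mostly up to about 56 µM; 0% = DMSO vehicle and 100% = reference activator.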 Note: nearly all actives have a fitted effect of over 75% in size. The settings on record: NCI-H358 eGFP-delta133p53alpha fluorescence, 24 h; activation: stronger effect = higher value. The source says: Assay Development and Screening Technology
National Center for Advancing Translational Sciences (NCATS),
National Institute of Health (NIH), Rockville, Maryland
Cellular senescence (CS) is one of the hallmarks of aging and age-related diseases. Senescent cells are characterized by an irreversible growth arrest, an increase in senescence-associated beta-galactosidase (SA-beta-gal) activity and p16INK4a expression, an activation of the DNA damage response pathways, and the emergence of a senescence-associated secretory phenotype (SASP).
Delta133p53alpha, a human/primate-specific p53 protein isoform, delays or inhibits the induction of CS and SASP in various types of human cells, including progeria-derived fibroblasts, primary normal astrocytes, and CD8+ T lymphocytes. Induction of delta133p53alpha with small molecule compounds may provide therapeutic opportunities for inhibition of senescence/SASP-associated pathologies in progeria syndromes, astrocyte-mediated neuroprotection in neurodegenerative diseases, and possibly prevention and treatment of a wider range of senescence- and aging-associated diseases.
Here we report the development and validation of a cell-based quantitative high throughput screening (qHTS) assay in 1,536-well format. This qHTS assay uses the NCI-H358 cell line with doxycycline-inducible expression of enhanced green fluorescent protein (eGFP)-tagged delta133p53alpha, which allows efficient and highly quantitative measurement of the protein levels.
PROTOCOL TABLE (as described by Inglese J, Shamu CE and Guy RK. 2007)
SEQUENCE No. (e.g., 1, 2, 3, etc.); […] (e.g., Cells, Incubation, Reagent, etc.); VALUE; DESCRIPTION.
1; Cells; 4uL; 800 doxycycline treated cells / well in doxycycline-free media, 1536-well black, clear-bottom low base Aurora microplates.
2; Compounds; 23 nL; Kalypsis pin tool (Wako) equipped with 1536-well pin heads, 5-azacytidine positive control.
3; Incubation; 24 hr; 37C, 5% CO2; 95% relative humidity.
4; Aspiration; 1x; BioTek EL406 washer dispenser (Agilent).
5; Fixing; 3.5% paraformaldehyde, BioTek EL406 washer dispenser (Agilent).
6; Washing; 1x PBS; BioTek EL406 washer dispenser (Agilent).
7; Nuclei staining; 1:1000 dilution of Hoechst 33342 (Thermofisher), BioTek EL406 washer dispenser (Agilent).
8; Incubation; 20 min; in the dark at room temperature.
9; Washing; 2x, 1x PBS (ThermoFisher), BioTek EL406 washer dispenser (Agilent).
10; Reagent; 10 uL; 1x PBS per well, sealed with clear adhesive tape.
NOTES (numbers refer to sequence numbers above).
1. NCI-H358 cells expressing eGFP-tagged delta133p53alpha were grown in T75 culture flasks and treated with doxycycline for 24h, at 10 ng/ml for eGFP-D133p53a cells (N-terminal cell) and 100 ng/ml for D133p53a-eGFP cells (C-terminal cells). Cells were trypsinized, counted using a Counted 3 Automated Cell Counter (Thermo Fisher), and diluted to a concentration of 200,000 cells/ml. A Multidrop Combi Reagent Dispenser (ThermoFisher) was used to dispense 800 cells/well in […] of doxycycline-free media, into 1536-well black/clear bottom low base plates (AuroraMicroplates).
2. After plating cells, 23 nl of compound library, DMSO vehicle control or positive control (5-azacytidine) were transferred by Pin Tool (Wako). The plate map layout was the same for each plate: (column 1) non-doxycycline treated cells + DMSO vehicle control; (column 2) doxycycline treated cells + DMSO vehicle control baseline; (column 3) doxycycline treated cells + positive control 57.5 uM final concentration 5-azacytidine; (column 4) doxycycline treated cells + serial dilution of 5-azacytidine, 16-point 1:2 titration spanning 1.8 nM to […] final concentration; (columns 5-48) doxycycline treated cells + titration of library compounds.
3. Cells were incubated at 37 °C, 5 % CO2, 95% RH with breathable metal lid for 24h.
4-10. […] After two washes, 10 ul of 1X PBS (Thermo Fisher) was dispensed to each well. Clear adhesive plate seals (VWR) were applied and plates stored at 4 °C.
11. […]
(In general: In qHTS, concentration-response curves come from the screen itself.)
On to `CC(C(=O)O)c1ccc2c(c1)Cc1cccnc1O2` (stereo not given), for which the activation is -30.1%.
`CCCCNc1ccc(-c2ccc(CN3CCOCC3)cn2)c(NC2CCC(O)CC2)c1` (stereo not given): the activation is 1.91%.
For `C=CC1(C)CC(OC(=O)C(=C)C(O)COC(C)=O)C(C(=C)C(=O)OC)C(O)C1C(=C)CO` (stereo not given), the activation is -2.29%.
Take `O=C(Cc1cccc(OC(F)(F)F)c1)Nc1ccc(CCCCc2nnc(NC(=O)Cc3ccccn3)s2)nn1`: the activation is 7.71%.
Still for that read-out and setting: next, `COc1cccc(C(=O)NCCN2CCN(c3ccc(Cl)cc3)CC2)c1`: -34.4%; `C=C1CC[C@@H]2[C@](C)(CO)[C@H](O)CC[C@@]2(C)[C@@H]1CC(=O)C1=CCOC1=O`: 9.16%; `Cc1cn(C[C@H](N)C(=O)O)c(=O)n(Cc2ccsc2C(=O)O)c1=O`: 15.3%.
Regarding `C[C@]12CCC3=C4CCC(=O)C=C4CC[C@@H]3[C@H]1CC[C@@]2(O)CC#N`, the activation is 7.95%.
In the case of `CCN(CC)CCCS(=O)(=O)N[C@H](CCc1ccccc1)c1nc(Cc2ccc(Br)cc2)no1`, the activation was 7.64%.
For `CC(C)(NS(=O)(=O)c1ccc(Oc2ccc(F)cc2)cc1)C(=O)NO`, the activation is -8.16%.
As to `CC(C)(O)c1ccc2c(c1)C(=O)C[C@H]1[C@](C)(C(=O)O)CCC[C@]21C`, the activation was -1.53%.
Turning to `C[N+](C)(C)CCOC(=O)CCC(=O)OCC[N+](C)(C)C`, the activation is -8.47%.
On to `Nc1ncnc2c1c(-c1cnc3[nH]ccc3c1)nn2C1CCCC1`, for which the Potency is 26.9 µM (active).
With `Cc1oncc1C(=O)Nc1ccc(C(F)(F)F)cc1`, the activation was -3.35% and -18.5% and -19%.
Turning to `CC(C)CC(NP(=O)(O)O[C@@H]1O[C@@H](C)[C@H](O)[C@@H](O)[C@H]1O)C(=O)NC(Cc1c[nH]c2ccccc12)C(=O)O` (stereo not given in full), the activation is -14.9%.
With `COc1cc2ncnc(Nc3ccc(O)cc3)c2cc1OC`, the activation is 4.46%.
Take `CNC1(C)C2CCC(C2)C1(C)C` (stereo not given): the activation was -45.5%.
Turning to `COC(=O)C1=COC(O[C@@H]2O[C@H](CO)[C@@H](O)[C@H](O)[C@H]2O)[C@H]2[C@@H]1[C@H](OC(=O)CCc1ccc(O)cc1)C[C@]2(C)O` (stereo not given in full), the activation was 21.4%.
`O=C(Nc1ccc(S(=O)(=O)N2CCOCC2)cc1)c1cc(Cl)ccc1NS(=O)(=O)c1ccc(Cl)s1`: the activation is 0.837%.
Regarding `Cc1ccc(S(=O)(=O)c2ccc([N+](=O)[O-])o2)cc1`, the Potency was 8.49 µM (active).
Regarding `COc1cc(C=CC(=O)CC(=O)C=Cc2ccc(O)c(OC)c2)ccc1O`, the Potency is 39.5 µM (active).
As to `O=C1[C@H](O[C@@H]2O[C@H](CO)[C@@H](O)[C@H](O)[C@H]2O)Oc2ccccc2N1O`, the activation is 14.3%.
Turning to `CNc1ccc([N+](=O)[O-])c(Nc2ccc3[nH]ncc3c2)n1`, the Potency was 10.7 µM (active).
With `COc1cc(CCO)ccc1O[C@@H]1O[C@H](CO)[C@@H](O)[C@H](O)[C@H]1O`, the activation was 5.36%.
As to `Cc1cn2cc(CC(=O)N3CCC4(CC3)CN(Cc3ccc(-n5nccn5)cc3Cl)C4)nc2s1`, the activation was -8.93%.
Regarding `Cc1ccccc1C(=O)Nc1ccc(C(=O)N2CCCC(O)c3cc(Cl)ccc32)c(C)c1` (stereo not given), the activation is 0.83%.
As to `C[C@@]1(C(=O)O)CCC[C@@]2(C)C3=CC[C@H]4C[C@@]3(CC[C@H]12)CC4(O)CO` (stereo not given in full), the activation was -2.29%.
For the compound `COC1CC(=O)C23C(=O)NC(CC(C)C)C2C(C)C(C)=CC3/C=C(\C)CCC(O)C1O` (stereo not given), the activation was 23.7%.
With `CC(=O)O[C@H]1C[C@@](O)(C(C)C)C2[C@@H](OC(=O)c3ccc(O)cc3)C[C@@]3(C)O[C@H]3C[C@]21C` (stereo not given in full), the activation was -6.11%.
Still for that read-out and setting: next, `OC[C@H]1O[C@@H](n2cnc3c2NC=NC[C@@H]3O)C[C@H]1O`: -21%.
For the compound `COCCN1CCN(Cc2ccc(-c3n[nH]c4c3C(=O)c3c(NC(=O)NN5CCOCC5)cccc3-4)cc2)CC1`, the Potency was 0.0757 µM (active).
For the compound `CC(C)(C)NCc1cc(Nc2ccnc3cc(Cl)ccc23)c2c(c1O)CCCC2`, the activation is -11%.
For `CCOC(=O)NNc1ccc(N(CC)CC(C)O)nn1` (stereo not given), the activation is 15.1%.
As for `COc1cc2nc(N3CCN(C(=O)c4ccco4)CC3)nc(N)c2cc1OC`, the activation is 2.51% and 14.7% and 81.5%.
`CNCCCC12CCC(c3ccccc31)c1ccccc12`: the activation is -7.08% and 22.3% and 47.4%.
Same read-out and setting: next, `COc1ccc(-c2c(-c3cc(C(=O)O)ccn3)ncn2C)cc1`: -2.33%.
As for `CCN(CC)CCOCCOC(=O)C(CC)(CC)c1ccccc1`, the activation was -4.3%.
As for `CC[C@H]1OC(=O)[C@H](C)[C@@H](O[C@H]2C[C@@](C)(OC)[C@@H](O)[C@H](C)O2)[C@H](C)[C@@H](O[C@@H]2O[C@H](C)C[C@H](N(C)C)[C@@H]2O)[C@](C)(O)C[C@@H](C)CN(C)[C@H](C)[C@@H](O)[C@]1(C)O`, the activation is 2.23%.
The same measure, in the same setting: for `COc1cc2occc2c(O[C@@H]2O[C@H](CO)[C@@H](O)[C@H](O)[C@H]2O)c1CCC(=O)O` the value was 9.16%; for `Cc1ccc(N2CCN(S(=O)(=O)N3CCCCC3)CC2)c(C)c1`, 17.9%.
